Reference: PubChem BioAssay (EPA / NIEHS)
Values joined by “and” are separate entries in the source; they are usually repeats but may differ in a detail not shown here. Equal entries are not always repeated. Results filed as inconclusive are left out. More than one record can exist for a structure, and the calls need not agree. Active and inactive are the calls of the source. Rule for the calls, unless noted: active = hit-call score of the fitted dose curve at least 0.9, where 1 is the maximum; inactive = score below 0.9.

Tests used:
[1] = target: Nuclear respiratory factor 1 (Homo sapiens) (UniProt Q16656); assay: ATG_NRF1_CIS: Attagene CIS-FACTORIAL HepG2 Assay for human Nuclear Respiratory Factor 1 (NRF1) Orphan Gene (AID 2282987); details: HepG2 NRF1 cis-element reporter, Attagene multiplex; actives raise or lower the signal
Procedure, shortened: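 Endogenous NRF1-driven reporter transcription measured in transiently transfected human HepG2 liver cells. Readout: reporter mRNA by RT-PCR and capillary electrophoresis with fluorescence detection, 24 h post-dosing. Gain or loss of signal fitted relative to DMSO baseline.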

[2] = ATG_NFI_CIS: Attagene CIS-FACTORIAL HepG2 Assay for human Nuclear Factor I (NFI) (AID 2282989); details: HepG2 cis-regulatory reporter, NFI response element transcription; actives raise or lower the signal
Procedure, shortened: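 Reporter transcripts were measured by RT-PCR with fluorescent primer extension and capillary electrophoresis 24 h post-treatment. HepG2 cells carried transiently transfected cis-regulated reporter constructs reporting endogenous factor activity; gain or loss fitted against DMSO baseline.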

[3] = target: Myc proto-oncogene protein (Homo sapiens) (UniProt P01106); assay: ATG_Myc_CIS: Attagene CIS-FACTORIAL HepG2 Assay for human Myelocytomatosis (Myc) Proto-Oncogene Transcription Factor (AID 2282990); details: HepG2, Attagene cis-reporter transcription factor activity; actives raise or lower the signal
Procedure, shortened: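 After 24 h chemical treatment of HepG2 cells carrying multiplexed cis-regulated reporter constructs, reporter transcripts quantified by RT-PCR and capillary electrophoresis of fluorescent fragments. Gain or loss fitted against DMSO baseline.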

[4] = ATG_NF_kB_CIS: Attagene CIS-FACTORIAL HepG2 Assay for human Nuclear Factor Kappa B (NF-kB) (AID 2282991); details: HepG2 Attagene cis-factorial NF-kB reporter mRNA; actives raise or lower the signal
Procedure, shortened: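 Read-out: reporter transcript levels quantified by RT-PCR plus capillary electrophoresis of 6-FAM-labelled, HpaI-cut fragments. Transfected HepG2 cells, 24 h compound exposure, endogenous NF-kB-driven cis element; gain or loss scored versus DMSO.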

[5] = ATG_NRF2_ARE_CIS: Attagene CIS-FACTORIAL HepG2 Assay for human Nuclear Factor Erythroid 2 Related Factor 2 (NFR2) response to Antioxidant Response Elements (ARE) (AID 2282992); details: HepG2 Attagene ARE/NRF2 reporter, transcription factor activity; actives raise or lower the signal
Procedure, shortened: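 Transient MRTU transfection of HepG2; 24 h compound exposure; TriZol RNA, RT with oligo(dT), PCR, 6-FAM primer extension, HpaI cut, CE. Bidirectional fit vs DMSO.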

[6] = target: Cellular tumor antigen p53 (Homo sapiens) (UniProt P04637); assay: ATG_p53_CIS: Attagene CIS-FACTORIAL HepG2 Assay for human p53 Transcription Factor (AID 2282994); details: HepG2 p53 cis-element reporter, Attagene mRNA; actives raise or lower the signal
Procedure, shortened: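 HepG2, transient MRTU transfection (cis promoter elements, endogenous TFs); 24 h dosing; RNA isolation, RT-PCR, 6-FAM primer extension, HpaI digest, CE fluorescence; bidirectional fit vs DMSO.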

[7] = BSK_3C_TissueFactor: BioMAP Diversity Plus: 3C Assay for Tissue Factor Biomarker Activity (AID 2282997); details: BioMAP 3C HUVEC, tissue factor biomarker readout; actives raise or lower the signal
Procedure, shortened: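 Endothelial monolayers (human umbilical vein, primary) are dosed, incubated 24 h, and assayed for Tissue Factor by ELISA; DMSO serves as negative control for bidirectional fitting.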

[8] = BSK_3C_uPAR: BioMAP Diversity Plus: 3C Assay for Urokinase-type plasminogen activator receptor (uPAR) Biomarker Activity (AID 2282998); details: BioMAP 3C HUVEC, uPAR biomarker ELISA; actives raise or lower the signal
Procedure, shortened: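 Cell-surface uPAR on HUVEC (3C system) read by ELISA at 24 h post-treatment, with DMSO as baseline and fitting in both directions. Parallel cultures stained with SRB to flag overt cytotoxicity.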

[9] = BSK_3C_VCAM1: BioMAP Diversity Plus: 3C Assay for Vascular cell adhesion molecule 1 (VCAM1) Biomarker Activity (AID 2282999); details: BioMAP 3C HUVEC, VCAM1 ELISA, cytokine-stimulated; actives raise or lower the signal
Procedure, shortened: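 Endothelial cells from human umbilical vein are treated with test chemical. At 24 h, VCAM-1 is measured by ELISA, and responses in either direction are fitted relative to DMSO.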

[10] = BSK_4H_Eotaxin3: BioMAP Diversity Plus: 4H Assay for Eotaxin 3 Biomarker Activity (AID 2283000); details: primary human endothelial cells (HUVEC); actives raise or lower the signal;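 for outcome: CCL26 protein level quantified by ELISA in parallel with SRB cytotoxicity check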
Procedure, shortened: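 ELISA quantitation of CCL26 (Eotaxin-3) protein from chemically dosed human vascular endothelial cells at 24 h; increases and decreases both scored relative to DMSO-treated baseline.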

[11] = target: human Peroxisome Proliferator-activated Receptor alpha (PPARa), PPARA (gene 5465) (UniProt Q07869); assay: ATG_PPARa_TRANS: Attagene TRANS-FACTORIAL HepG2 Assay for human Peroxisome Proliferator-activated Receptor alpha (PPARa) (AID 2283001; active = hit-call score of the fitted dose curve at least 0.9, where 1 is the maximum;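 for AC50: potency for gain of reporter signal over DMSO so agonist or activator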)
Procedure, shortened: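 Reporter transcripts from GAL4-UAS units in transfected HepG2 were quantified 24 h after dosing. Detection used reverse transcription, PCR, fluorescent primer extension and capillary electrophoresis, with DMSO as baseline.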

[12] = target: human Peroxisome Proliferator-activated Receptor delta (PPARd), PPARD (gene 5467) (UniProt Q03181); assay: ATG_PPARd_TRANS: Attagene TRANS-FACTORIAL HepG2 Assay for human Peroxisome Proliferator-activated Receptor delta (PPARd) (AID 2283002; active = hit-call score of the fitted dose curve at least 0.9, where 1 is the maximum)
Procedure, shortened: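 Read-out is induced reporter mRNA, quantified by RT-PCR with fluorescent labelling and capillary electrophoresis after 24 h dosing. Cells are HepG2 transiently carrying multiple GAL4-UAS reporter units driven by exogenous NR-GAL4 chimeras; DMSO serves as baseline.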

[13] = read-out: Intercellular Adhesion Molecule 1 (ICAM1), ICAM1 (gene 3383); assay: BSK_3C_ICAM1: BioMAP Diversity Plus: 3C Assay for Intercellular Adhesion Molecule 1 (ICAM1) Biomarker Activity (AID 2283003); details: primary human endothelial cells (HUVEC); actives raise or lower the signal
Procedure, shortened: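 Primary human umbilical vein endothelial cells in the BioMAP 3C system were exposed to chemicals for 24 h, then ICAM-1 was quantified by ELISA. Activity was fitted bidirectionally against the DMSO negative control baseline.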

[14] = target: human Retinoic Acid Receptor beta (RARb), RARB (gene 5915) (UniProt P10826); assay: ATG_RARb_TRANS: Attagene TRANS-FACTORIAL HepG2 Assay for human Retinoic Acid Receptor beta (AID 2283004; active = hit-call score of the fitted dose curve at least 0.9, where 1 is the maximum)
Procedure, shortened: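 Fluorescent capillary-electrophoresis detection of GAL4-UAS reporter mRNA defines the endpoint, with induction over DMSO-treated wells scored as activity. Transiently transfected human hepatoma HepG2 cells expressing exogenous NR–Gal4 proteins are exposed to test chemicals for 24 h.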

[15] = target: Retinoic acid receptor alpha (Homo sapiens) (UniProt P10276); assay: ATG_RARa_TRANS: Attagene TRANS-FACTORIAL HepG2 Assay for human Retinoic Acid Receptor alpha (RARa) (AID 2283005; active = hit-call score of the fitted dose curve at least 0.9, where 1 is the maximum)
Procedure, shortened: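 Reporter transcripts, measured by RT-PCR with fluorescent labeling and capillary electrophoresis after 24 h dosing, reflect activity of an exogenous human RARa–GAL4 fusion in transiently transfected HepG2. Fitted for increase relative to DMSO.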

[16] = BSK_3C_Proliferation: Cell Proliferation Assessment in the BioMAP Diversity Plus: 3C Assay (AID 2283006); details: primary human endothelial cells (HUVEC);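 for AC50: potency may reflect either rise or fall in cell number versus DMSO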
Procedure, shortened: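 Human umbilical vein endothelial cells were grown sub-confluent and exposed to chemical for 48 h, then fixed with 10% TCA and stained with 0.1% sulforhodamine B; absorbance at 560 nm gave relative cell number, fitted bidirectionally against DMSO baseline.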

[17] = target: Nuclear receptor subfamily 1 group I member 2 (Homo sapiens) (UniProt O75469); assay: ATG_PXR_TRANS: Attagene TRANS-FACTORIAL HepG2 Assay for human Pregnane X Receptor (PXR) (AID 2283008; active = hit-call score of the fitted dose curve at least 0.9, where 1 is the maximum)
Procedure, shortened: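 Read-out is fluorescence of labelled reporter cDNA fragments separated by capillary electrophoresis after RT-PCR and HpaI digestion. Source: HepG2 cells carrying PXR-GAL4/UAS reporter constructs, treated 24 h; activity fitted upward relative to DMSO.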

[18] = target: human Retinoic Acid Receptor gamma (RARg), RARG (gene 5916) (UniProt P13631); assay: ATG_RARg_TRANS: Attagene TRANS-FACTORIAL HepG2 Assay for human Retinoic Acid Receptor gamma (RARg) (AID 2283009; active = hit-call score of the fitted dose curve at least 0.9, where 1 is the maximum)
Procedure, shortened: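 HepG2 cells transiently transfected with multiplexed reporter units expressing chimeric RARg-GAL4 and GAL4-UAS-driven reporters; 24 h compound exposure. Reporter mRNA quantified by RT-PCR with fluorescent labelling and capillary electrophoresis; gain-of-signal fitted relative to DMSO baseline.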

[19] = ATG_Oct_MLP_CIS: Attagene CIS-FACTORIAL HepG2 Assay for human Octamer-Binding Transcription Factor (Oct) (AID 2282993); details: HepG2 Attagene cis-factorial Oct reporter, mRNA; actives raise or lower the signal
Procedure, shortened: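 Readout is reporter transcript level from RT-PCR with fluorescent primer extension and capillary electrophoresis, fitted in both directions against DMSO. Transfected HepG2 reporter units report endogenous factor activity after 24 h dosing.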

Sequence of Myc proto-oncogene protein (Homo sapiens) (P01106 whole entry, looked up, the tested form may be a part): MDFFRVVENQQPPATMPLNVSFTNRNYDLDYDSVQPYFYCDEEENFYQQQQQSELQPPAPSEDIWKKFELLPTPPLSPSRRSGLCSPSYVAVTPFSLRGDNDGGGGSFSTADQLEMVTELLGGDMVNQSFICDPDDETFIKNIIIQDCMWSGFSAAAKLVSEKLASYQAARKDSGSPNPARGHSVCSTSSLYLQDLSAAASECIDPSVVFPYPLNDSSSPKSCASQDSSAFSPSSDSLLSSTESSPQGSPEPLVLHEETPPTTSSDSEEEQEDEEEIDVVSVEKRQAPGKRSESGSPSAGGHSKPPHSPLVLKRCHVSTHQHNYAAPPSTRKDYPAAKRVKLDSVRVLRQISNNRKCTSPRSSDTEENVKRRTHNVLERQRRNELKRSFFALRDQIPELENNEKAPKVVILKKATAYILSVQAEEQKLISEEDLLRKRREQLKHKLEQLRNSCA
Sequence of human Retinoic Acid Receptor gamma (RARg), RARG (gene 5916) (P13631 whole entry, looked up, the tested form may be a part): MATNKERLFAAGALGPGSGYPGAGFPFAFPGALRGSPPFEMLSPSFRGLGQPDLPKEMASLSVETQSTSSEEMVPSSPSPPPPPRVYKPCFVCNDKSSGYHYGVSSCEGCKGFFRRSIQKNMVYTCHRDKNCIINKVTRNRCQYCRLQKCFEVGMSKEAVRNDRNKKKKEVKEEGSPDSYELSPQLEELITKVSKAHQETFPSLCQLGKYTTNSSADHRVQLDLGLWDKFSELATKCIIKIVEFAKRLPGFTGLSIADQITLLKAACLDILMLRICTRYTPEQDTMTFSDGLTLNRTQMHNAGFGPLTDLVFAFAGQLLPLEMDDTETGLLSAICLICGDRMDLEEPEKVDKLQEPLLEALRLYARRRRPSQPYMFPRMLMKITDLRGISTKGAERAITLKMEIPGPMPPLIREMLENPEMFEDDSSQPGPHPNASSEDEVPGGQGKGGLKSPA
Sequence of human Peroxisome Proliferator-activated Receptor alpha (PPARa), PPARA (gene 5465) (Q07869 whole entry, looked up, the tested form may be a part): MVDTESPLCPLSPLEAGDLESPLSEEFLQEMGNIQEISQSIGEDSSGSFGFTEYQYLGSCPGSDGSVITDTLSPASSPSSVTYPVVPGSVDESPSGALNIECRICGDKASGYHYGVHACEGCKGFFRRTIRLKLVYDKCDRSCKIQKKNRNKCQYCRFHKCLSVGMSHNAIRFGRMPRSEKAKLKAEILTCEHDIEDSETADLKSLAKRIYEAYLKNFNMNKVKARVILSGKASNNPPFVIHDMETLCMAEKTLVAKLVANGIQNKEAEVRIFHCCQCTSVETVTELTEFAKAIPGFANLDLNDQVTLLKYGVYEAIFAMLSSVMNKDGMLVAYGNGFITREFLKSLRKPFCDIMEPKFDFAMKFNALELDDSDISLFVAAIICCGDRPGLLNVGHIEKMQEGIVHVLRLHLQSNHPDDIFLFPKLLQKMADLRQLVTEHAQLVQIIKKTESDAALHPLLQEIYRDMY
Sequence of Cellular tumor antigen p53 (Homo sapiens) (P04637 whole entry, looked up): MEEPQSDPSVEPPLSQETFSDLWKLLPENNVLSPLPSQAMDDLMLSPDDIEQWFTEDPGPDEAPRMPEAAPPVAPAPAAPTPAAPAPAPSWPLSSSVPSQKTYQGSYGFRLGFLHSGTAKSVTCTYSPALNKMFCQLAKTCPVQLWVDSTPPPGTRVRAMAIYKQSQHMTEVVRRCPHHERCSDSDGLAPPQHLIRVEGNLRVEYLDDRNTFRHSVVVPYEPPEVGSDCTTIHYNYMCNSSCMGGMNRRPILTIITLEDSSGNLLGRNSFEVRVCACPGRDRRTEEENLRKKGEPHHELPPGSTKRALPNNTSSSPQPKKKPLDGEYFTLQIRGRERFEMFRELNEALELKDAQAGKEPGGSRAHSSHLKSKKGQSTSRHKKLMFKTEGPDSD
Sequence of human Retinoic Acid Receptor beta (RARb), RARB (gene 5915) (P10826 whole entry, looked up, the tested form may be a part): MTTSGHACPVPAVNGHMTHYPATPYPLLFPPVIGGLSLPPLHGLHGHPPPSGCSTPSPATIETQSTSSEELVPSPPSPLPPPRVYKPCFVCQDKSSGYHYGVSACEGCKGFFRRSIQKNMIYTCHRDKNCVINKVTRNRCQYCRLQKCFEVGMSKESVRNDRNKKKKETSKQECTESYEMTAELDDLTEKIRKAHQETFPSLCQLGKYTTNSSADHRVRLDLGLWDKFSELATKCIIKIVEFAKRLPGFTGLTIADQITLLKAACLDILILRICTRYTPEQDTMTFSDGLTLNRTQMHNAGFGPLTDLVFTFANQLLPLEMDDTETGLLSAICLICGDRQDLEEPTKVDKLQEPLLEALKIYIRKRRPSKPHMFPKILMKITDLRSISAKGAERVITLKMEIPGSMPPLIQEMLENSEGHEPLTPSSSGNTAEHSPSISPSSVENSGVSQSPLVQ
Sequence of human Peroxisome Proliferator-activated Receptor delta (PPARd), PPARD (gene 5467) (Q03181 whole entry, looked up, the tested form may be a part): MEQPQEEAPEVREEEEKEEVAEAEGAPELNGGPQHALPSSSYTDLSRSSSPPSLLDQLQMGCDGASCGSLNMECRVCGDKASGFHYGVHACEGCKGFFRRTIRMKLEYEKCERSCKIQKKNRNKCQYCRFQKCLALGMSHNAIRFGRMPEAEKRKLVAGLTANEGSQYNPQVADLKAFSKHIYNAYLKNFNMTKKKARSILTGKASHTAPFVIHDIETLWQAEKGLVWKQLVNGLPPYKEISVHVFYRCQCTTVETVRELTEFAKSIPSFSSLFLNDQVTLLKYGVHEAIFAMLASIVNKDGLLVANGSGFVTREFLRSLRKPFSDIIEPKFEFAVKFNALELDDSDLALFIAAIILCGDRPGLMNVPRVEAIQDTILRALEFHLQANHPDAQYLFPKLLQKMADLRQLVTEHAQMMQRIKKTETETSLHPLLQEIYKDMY
Sequence of Nuclear receptor subfamily 1 group I member 2 (Homo sapiens) (O75469 whole entry, looked up, the tested form may be a part): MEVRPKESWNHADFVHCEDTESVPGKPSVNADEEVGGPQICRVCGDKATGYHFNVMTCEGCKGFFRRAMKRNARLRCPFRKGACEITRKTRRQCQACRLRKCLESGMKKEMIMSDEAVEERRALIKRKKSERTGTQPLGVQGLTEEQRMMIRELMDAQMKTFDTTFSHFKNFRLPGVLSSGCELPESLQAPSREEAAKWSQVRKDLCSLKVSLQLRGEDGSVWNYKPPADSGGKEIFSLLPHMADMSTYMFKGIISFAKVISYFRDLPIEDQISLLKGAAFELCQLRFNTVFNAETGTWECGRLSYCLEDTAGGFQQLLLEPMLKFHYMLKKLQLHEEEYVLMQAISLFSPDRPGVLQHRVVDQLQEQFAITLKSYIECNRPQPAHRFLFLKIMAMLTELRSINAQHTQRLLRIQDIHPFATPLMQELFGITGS
Sequence of Nuclear respiratory factor 1 (Homo sapiens) (Q16656 whole entry, looked up): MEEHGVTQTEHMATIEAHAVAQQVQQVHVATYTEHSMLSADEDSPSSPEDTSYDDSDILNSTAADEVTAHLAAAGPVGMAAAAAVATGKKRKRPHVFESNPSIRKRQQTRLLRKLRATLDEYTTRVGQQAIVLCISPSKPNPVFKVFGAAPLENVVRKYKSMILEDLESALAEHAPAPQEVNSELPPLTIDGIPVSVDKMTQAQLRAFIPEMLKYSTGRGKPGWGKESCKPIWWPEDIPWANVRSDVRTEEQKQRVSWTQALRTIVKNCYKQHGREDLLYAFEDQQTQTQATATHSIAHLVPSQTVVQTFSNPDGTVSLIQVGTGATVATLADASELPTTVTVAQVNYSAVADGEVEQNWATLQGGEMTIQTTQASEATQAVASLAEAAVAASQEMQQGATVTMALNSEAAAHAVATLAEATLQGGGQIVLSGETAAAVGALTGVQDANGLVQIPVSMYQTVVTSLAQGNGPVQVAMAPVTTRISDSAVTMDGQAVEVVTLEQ
Sequence of Retinoic acid receptor alpha (Homo sapiens) (P10276 whole entry, looked up, the tested form may be a part): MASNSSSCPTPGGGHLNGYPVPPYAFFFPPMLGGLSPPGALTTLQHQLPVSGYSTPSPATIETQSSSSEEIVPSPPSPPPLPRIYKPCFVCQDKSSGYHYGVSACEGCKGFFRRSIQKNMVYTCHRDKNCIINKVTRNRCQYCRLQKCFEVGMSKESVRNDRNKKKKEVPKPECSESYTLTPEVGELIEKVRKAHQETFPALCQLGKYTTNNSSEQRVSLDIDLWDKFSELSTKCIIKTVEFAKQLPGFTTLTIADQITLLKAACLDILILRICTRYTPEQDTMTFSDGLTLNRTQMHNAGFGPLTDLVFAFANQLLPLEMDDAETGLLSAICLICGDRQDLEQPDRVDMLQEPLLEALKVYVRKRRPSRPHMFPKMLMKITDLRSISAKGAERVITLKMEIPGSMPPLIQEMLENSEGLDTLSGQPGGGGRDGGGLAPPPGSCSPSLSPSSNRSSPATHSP

Structure (SMILES): CC(=O)CC(C)(C)O
- outcome [1]: inactive
- outcome [2]: inactive
- outcome [3]: inactive
- outcome [4]: inactive
- outcome [5]: inactive
- outcome [6]: inactive
- outcome [7]: inactive
- outcome [8]: inactive
- outcome [9]: inactive
- outcome [10]: inactive
- outcome [11]: inactive
- outcome [12]: inactive
- outcome [13]: inactive
- outcome [14]: inactive
- outcome [15]: inactive
- outcome [16]: inactive
- outcome [17]: inactive
- outcome [18]: inactive

Structure (SMILES): C=C(C)C(=O)OCCC(F)(F)C(F)(F)C(F)(F)C(F)(F)C(F)(F)C(F)(F)F
- outcome [1]: inactive
- outcome [2]: inactive
- outcome [3]: inactive
- outcome [4]: inactive
- outcome [5]: inactive
- outcome [19]: inactive
- outcome [6]: inactive
- outcome [7]: inactive
- outcome [8]: inactive
- outcome [9]: inactive
- AC50 [10]: 20 µM (active)
- outcome [10]: inactive
- outcome [11]: inactive
- outcome [13]: inactive
- AC50 [16]: 12.8 µM (active)
- outcome [16]: inactive
- outcome [17]: inactive

Structure (SMILES): CCC(=C(c1ccc(O)cc1)c1ccc(OCCN(C)C)cc1)c1ccccc1
- outcome [1]: inactive
- outcome [2]: inactive
- AC50 [3]: 13.1 µM (active)
- outcome [3]: inactive
- outcome [4]: inactive
- AC50 [5]: 5.93 µM (active) and 1.95 µM (active) and 1.77 µM (active)
- outcome [5]: inactive
- AC50 [7]: 11 µM (active)
- AC50 [8]: 7.66 µM (active)
- AC50 [9]: 11.9 µM (active)
- AC50 [10]: 7.42 µM (active)
- AC50 [11]: 11.8 µM (active)
- outcome [11]: inactive
- outcome [12]: inactive
- AC50 [13]: 12.6 µM (active)
- outcome [14]: inactive
- outcome [15]: inactive
- AC50 [16]: 5.85 µM (active)
- AC50 [17]: 3.28 µM (active) [middle of 4 runs]
- outcome [18]: inactive

Structure (SMILES): c1ccc2c(c1)ccc1ccccc12
- outcome [1]: inactive
- outcome [2]: inactive
- outcome [3]: inactive
- outcome [4]: inactive
- outcome [5]: inactive
- outcome [19]: inactive
- outcome [6]: inactive
- AC50 [7]: 3.97 µM (active)
- outcome [8]: inactive
- outcome [9]: inactive
- outcome [10]: inactive
- outcome [12]: inactive
- outcome [13]: inactive
- outcome [16]: inactive
- outcome [17]: inactive
- outcome [18]: inactive

Structure (SMILES): CCCCCCCCCCCCN1CCCC1=O
- outcome [1]: inactive
- outcome [2]: inactive
- outcome [3]: inactive
- outcome [4]: inactive
- outcome [5]: inactive
- outcome [19]: inactive
- outcome [6]: inactive
- AC50 [7]: 33.6 µM (active)
- AC50 [8]: 31.1 µM (active)
- AC50 [9]: 35.2 µM (active)
- AC50 [10]: 36.9 µM (active)
- outcome [12]: inactive
- AC50 [13]: 31 µM (active)
- AC50 [16]: 30.6 µM (active)
- AC50 [17]: 9.09 µM (active)

Structure (SMILES): CC(C)(C)c1cc(C(C)(C)C)c(O)c(C(C)(C)C)c1
- outcome [1]: inactive
- AC50 [2]: 54.2 µM (active)
- outcome [2]: inactive
- outcome [3]: inactive
- AC50 [5]: 49.6 µM (active) and 57.1 µM (active)
- AC50 [19]: 27.6 µM (active) and 43.2 µM (active)
- outcome [6]: inactive
- outcome [7]: inactive
- outcome [8]: inactive
- outcome [9]: inactive
- outcome [10]: inactive
- outcome [12]: inactive
- outcome [13]: inactive
- outcome [16]: inactive
- outcome [17]: inactive
